Measured values: PubChem BioAssay (EPA / NIEHS)
The source made the active and inactive calls. How the source made its calls: active means hit-call score of the fitted dose curve at least 0.9, where 1 is the maximum; inactive means score below 0.9.

Legend:
[1] = target: Transcription factor E2F1 (Homo sapiens) (UniProt Q01094); assay: ATG_E2F_CIS: Attagene CIS-FACTORIAL HepG2 Assay for human E2F Transcription Factor 1 (AID 2282935); details: HepG2 Attagene cis-reporter, E2F reporter RNA transcripts; actives raise or lower the signal
Summary of the method: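 First, HepG2 cells were transfected with reporter transcription units. Next, they were dosed for 24 h. Then RNA was isolated, converted to cDNA, PCR-amplified, FAM-labeled, HpaI-digested and analyzed by capillary electrophoresis.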

[2] = ATG_E_Box_CIS: Attagene CIS-FACTORIAL HepG2 Assay for human Enhancer Box (E-box) (AID 2282936); details: HepG2 E-box cis-reporter transcription, actives raise or lower the signal
Summary of the method: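 Endogenous transcription factor activity was sensed in human HepG2 liver cells through transfected cis-promoter reporter units. After 24 h of dosing, total RNA was reverse-transcribed and reporter cDNA resolved by capillary electrophoresis.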

[3] = ATG_M_61_CIS: Attagene CIS-FACTORIAL HepG2 Assay for M61 Transcription Factor (Internal Marker) (AID 2282937); details: HepG2 Attagene CIS-FACTORIAL M61 internal marker reporter; actives raise or lower the signal
Summary of the method: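 Endogenous transcription factor activity in HepG2 is read through transiently transfected cis-element reporter units. After 24 h dosing, RNA undergoes reverse transcription, PCR and primer extension with 6-FAM before capillary electrophoresis; DMSO-referenced bidirectional fit.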

[4] = ATG_EGR_CIS: Attagene CIS-FACTORIAL HepG2 Assay for human Early Growth Response 1 (EGR1) (AID 2282938); details: HepG2 Attagene CIS-FACTORIAL EGR reporter mRNA; actives raise or lower the signal
Summary of the method: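 Activity is taken as induction or loss of reporter mRNA versus DMSO, fitted bidirectionally. Transcripts from cis-regulated reporter units in transiently transfected HepG2 were measured after 24 h by RT-PCR with capillary electrophoresis.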

[5] = ATG_M_19_CIS: Attagene CIS-FACTORIAL HepG2 Assay for M19 Transcription Factor (Internal Marker) (AID 2282939); details: HepG2 Attagene CIS-FACTORIAL M19 internal marker reporter; actives raise or lower the signal
Summary of the method: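 Background-control endpoint from a multiplexed HepG2 reporter panel. Cells carrying cis-regulated reporter constructs are treated 24 h, then reporter transcripts are amplified, fluorescently labelled and sized by capillary electrophoresis. DMSO defines baseline.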

[6] = ATG_ERE_CIS: Attagene CIS-FACTORIAL HepG2 Assay for Estrogen Response Element (ERE) (AID 2282940); details: HepG2 ERE cis-reporter, Attagene RNA transcript; actives raise or lower the signal
Summary of the method: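 Cells used were human hepatoma HepG2, transfected with multiple reporter transcription units under cis-regulatory promoters. Reporter mRNA, read 24 h post-dosing via fluorescent RT-PCR products on capillary electrophoresis, was fitted bidirectionally relative to DMSO.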

[7] = target: Hepatocyte nuclear factor 3-beta (Homo sapiens) (UniProt Q9Y261); assay: ATG_FoxA2_CIS: Attagene CIS-FACTORIAL HepG2 Assay for human Forkhead box A2 (FOXA2) (AID 2282942); details: HepG2 cis-reporter transcription factor activity, 24 h; actives raise or lower the signal
Summary of the method: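 Reporter transcript induction is measured by fluorescence after capillary electrophoresis of RT-PCR products from HepG2 cells exposed 24 h. Cis-regulated reporter units report endogenous factor activity; curves fitted both directions against DMSO.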

[8] = ATG_FoxO_CIS: Attagene CIS-FACTORIAL HepG2 Assay for human Forkhead box O (FoxO) (AID 2282943); details: HepG2 Attagene cis-reporter, FoxO element, mRNA; actives raise or lower the signal
Summary of the method: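 24 h chemical exposure, HepG2 with transient cis-MRTU transfection. RNA extraction, oligo(dT) RT, reporter-specific PCR, primer-extension labelling, HpaI digestion, CE fragment analysis; bidirectional fit, DMSO baseline.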

[9] = ATG_GATA_CIS: Attagene CIS-FACTORIAL HepG2 Assay for human GATA Binding Protein (AID 2282944); details: HepG2 GATA cis-element reporter, Attagene multiplex mRNA; actives raise or lower the signal
Summary of the method: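 Endogenous transcription factor activity was captured through cis-promoter-driven reporters in transfected HepG2 cells. After 24 h exposure, reporter transcripts were quantified by RT-PCR with fluorescent capillary electrophoresis, and responses fitted both directions against DMSO.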

[10] = ATG_GLI_CIS: Attagene CIS-FACTORIAL HepG2 Assay for human Zinc Finger Protein GLI1 (AID 2282945); details: HepG2, Attagene cis-factorial reporter mRNA, GLI element; actives raise or lower the signal
Summary of the method: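 HepG2 cells transiently transfected with cis-promoter multiplexed reporter units report endogenous transcription factor activity. After 24 h chemical exposure, reporter mRNA was quantified by RT-PCR, 6-FAM labelling, HpaI digestion and capillary electrophoresis, with bidirectional fitting against DMSO.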

[11] = target: Bile acid receptor (Homo sapiens) (UniProt Q96RI1); assay: ATG_IR1_CIS: Attagene CIS-FACTORIAL HepG2 Assay for human Nuclear Receptor Subfamily 1 Group H Member 4 (NR1H4), IR1 submotif (AID 2282946); details: IR1 reporter transcription, actives raise or lower the signal
Summary of the method: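 Readout: reporter transcript levels by RT-PCR with fluorescent capillary electrophoresis, from HepG2 cells transiently transfected with multiplexed cis-regulated reporters and dosed 24 h. Gain- or loss-of-signal fitted versus DMSO negative control.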

[12] = ATG_GRE_CIS: Attagene CIS-FACTORIAL HepG2 Assay for human Glucocorticoid Response Elements (GRE) (AID 2282947); details: HepG2 GRE cis-reporter, Attagene multiplex mRNA; actives raise or lower the signal
Summary of the method: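 Cells (HepG2) bearing transfected cis-promoter reporter transcription units were treated with chemical for 24 hours. Reporter mRNA was measured via RT-PCR with capillary electrophoresis, and activity was fitted in both directions relative to DMSO.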

[13] = ATG_ISRE_CIS: Attagene CIS-FACTORIAL HepG2 Assay for human Interferon Regulatory Factor 1 (IRF1) binding to an Interferon-Stimulated Response Element (ISRE) (AID 2282948); details: HepG2 ISRE cis-reporter (Attagene), mRNA transcription readout; actives raise or lower the signal
Summary of the method: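 Multiplexed mRNA reporter readout in human liver HepG2 cells: cis-element-driven reporters transfected, compound added for 24 h, transcripts amplified, fluorescently labelled and sized by capillary electrophoresis; curve fitting bidirectional against DMSO.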

[14] = ATG_M_32_CIS: Attagene CIS-FACTORIAL HepG2 Assay for M32 Transcription Factor (Internal Marker) (AID 2282949); details: HepG2 Attagene cis-factorial M32 reporter, mRNA; actives raise or lower the signal;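 further: background control marker of the multiplexed CIS panel rather than a real target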
Summary of the method: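 HepG2 transfectants (cis-regulated reporter transcription units) dosed 24 h. Reporter mRNA by RT-PCR plus CE, analysed as gain or loss relative to DMSO.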

[15] = ATG_M_06_CIS: Attagene CIS-FACTORIAL HepG2 Assay for M06 Transcription Factor (Internal Marker) (AID 2282950); details: HepG2 Attagene CIS-FACTORIAL M06 internal marker reporter; actives raise or lower the signal
Summary of the method: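 Steps: transfect HepG2 with multiplexed cis-element reporter constructs; dose chemical 24 h; extract RNA with DNase treatment; reverse-transcribe, PCR-amplify, 6-FAM label, HpaI digest; separate fragments by capillary electrophoresis. Activity fitted both directions versus DMSO.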

[16] = target: Heat shock factor protein 1 (Homo sapiens) (UniProt Q00613); assay: ATG_HSE_CIS: Attagene CIS-FACTORIAL HepG2 Assay for human Heat Shock Transcription Factor 1 (HSE) (AID 2282953); details: HepG2 HSE cis-reporter, Attagene RNA transcription; actives raise or lower the signal
Summary of the method: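 Cells were transfected with cis-element-driven reporter constructs, dosed for 24 h, then total RNA was reverse-transcribed and reporter cDNA amplified, FAM-labelled and digested with HpaI. Fragments were resolved by capillary electrophoresis; gain or loss was fitted against DMSO.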

[17] = ATG_MRE_CIS: Attagene CIS-FACTORIAL HepG2 Assay for human Metal Responsive Element (MRE) (AID 2282954); details: HepG2 MRE cis-reporter transcription, Attagene multiplex; actives raise or lower the signal
Summary of the method: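 Cells were transfected with cis-promoter reporter transcription units, then dosed for 24 h. RNA was reverse-transcribed, amplified, fluorescently labelled and resolved by capillary electrophoresis, and activity was fitted in both directions relative to DMSO.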

[18] = target: Hepatocyte nuclear factor 6 (Homo sapiens) (UniProt Q9UBC0); assay: ATG_HNF6_CIS: Attagene CIS-FACTORIAL HepG2 Assay for human Hepatocyte Nuclear Factor 6 (HNF6) (AID 2282952); details: HepG2 Attagene cis-factorial HNF6 reporter transcription; actives raise or lower the signal
Summary of the method: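 Using cis-element reporters in HepG2 liver cells, the assay tracks endogenous factor-driven transcription 24 h post-dosing. Signal comes from 6-FAM-labelled, HpaI-digested RT-PCR fragments, with gain or loss scored against DMSO.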

[19] = target: Hypoxia-inducible factor 1-alpha (Homo sapiens) (UniProt Q16665); assay: ATG_HIF1a_CIS: Attagene CIS-FACTORIAL HepG2 Assay for human Hypoxia Inducible Factor 1 (HIF1A) (AID 2282951); details: HepG2 Attagene cis-factorial HIF1a reporter transcription; actives raise or lower the signal
Summary of the method: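 Fluorescence intensity of capillary-separated, 6-FAM-labelled reporter amplicons gives mRNA induction in HepG2 cells carrying transfected cis-promoter reporter units; cells exposed 24 h, responses fitted up or down from DMSO.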

Measured: outcome

Sequence of Heat shock factor protein 1 (Homo sapiens) (Q00613 whole entry, looked up, the tested form may be a part): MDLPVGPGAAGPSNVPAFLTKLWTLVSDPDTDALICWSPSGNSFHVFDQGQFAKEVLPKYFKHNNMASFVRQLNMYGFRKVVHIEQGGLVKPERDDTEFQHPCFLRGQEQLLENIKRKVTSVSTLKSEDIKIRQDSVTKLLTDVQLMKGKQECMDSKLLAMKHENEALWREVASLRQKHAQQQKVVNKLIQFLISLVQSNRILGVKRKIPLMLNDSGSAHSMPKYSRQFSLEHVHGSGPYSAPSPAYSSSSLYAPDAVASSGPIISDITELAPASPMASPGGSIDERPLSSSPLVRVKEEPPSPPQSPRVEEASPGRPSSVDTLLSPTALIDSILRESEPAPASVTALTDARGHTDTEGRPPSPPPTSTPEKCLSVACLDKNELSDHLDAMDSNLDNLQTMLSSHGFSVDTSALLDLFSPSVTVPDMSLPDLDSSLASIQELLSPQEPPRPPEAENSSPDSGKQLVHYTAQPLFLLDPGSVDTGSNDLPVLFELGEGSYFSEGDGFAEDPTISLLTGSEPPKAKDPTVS
Sequence of Hepatocyte nuclear factor 6 (Homo sapiens) (Q9UBC0 whole entry, looked up, the tested form may be a part): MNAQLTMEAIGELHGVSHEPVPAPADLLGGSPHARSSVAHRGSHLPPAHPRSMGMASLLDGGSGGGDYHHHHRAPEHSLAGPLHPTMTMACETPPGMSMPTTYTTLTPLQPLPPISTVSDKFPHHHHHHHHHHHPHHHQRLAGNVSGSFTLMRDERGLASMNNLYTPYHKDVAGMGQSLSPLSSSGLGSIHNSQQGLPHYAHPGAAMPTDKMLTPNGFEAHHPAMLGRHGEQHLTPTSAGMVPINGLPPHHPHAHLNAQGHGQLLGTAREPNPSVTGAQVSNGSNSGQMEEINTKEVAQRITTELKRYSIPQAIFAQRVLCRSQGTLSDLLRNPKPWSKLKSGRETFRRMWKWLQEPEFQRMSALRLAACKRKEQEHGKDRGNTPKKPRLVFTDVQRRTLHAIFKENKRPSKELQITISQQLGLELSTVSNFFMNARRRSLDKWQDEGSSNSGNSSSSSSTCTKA
Sequence of Bile acid receptor (Homo sapiens) (Q96RI1 whole entry, looked up): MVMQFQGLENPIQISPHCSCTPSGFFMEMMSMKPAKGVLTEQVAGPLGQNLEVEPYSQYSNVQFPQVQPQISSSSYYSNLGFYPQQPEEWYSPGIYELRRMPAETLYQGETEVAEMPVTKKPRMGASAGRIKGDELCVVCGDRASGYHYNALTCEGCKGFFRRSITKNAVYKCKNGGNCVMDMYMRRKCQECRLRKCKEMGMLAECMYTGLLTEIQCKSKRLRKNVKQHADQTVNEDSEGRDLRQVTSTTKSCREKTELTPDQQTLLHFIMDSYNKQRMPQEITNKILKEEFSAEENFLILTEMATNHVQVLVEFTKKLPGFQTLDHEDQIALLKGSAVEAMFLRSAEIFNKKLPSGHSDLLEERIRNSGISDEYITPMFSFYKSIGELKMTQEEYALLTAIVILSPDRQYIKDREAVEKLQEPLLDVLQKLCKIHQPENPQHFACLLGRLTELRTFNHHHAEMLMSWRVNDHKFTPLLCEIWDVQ
Sequence of Hepatocyte nuclear factor 3-beta (Homo sapiens) (Q9Y261 whole entry, looked up): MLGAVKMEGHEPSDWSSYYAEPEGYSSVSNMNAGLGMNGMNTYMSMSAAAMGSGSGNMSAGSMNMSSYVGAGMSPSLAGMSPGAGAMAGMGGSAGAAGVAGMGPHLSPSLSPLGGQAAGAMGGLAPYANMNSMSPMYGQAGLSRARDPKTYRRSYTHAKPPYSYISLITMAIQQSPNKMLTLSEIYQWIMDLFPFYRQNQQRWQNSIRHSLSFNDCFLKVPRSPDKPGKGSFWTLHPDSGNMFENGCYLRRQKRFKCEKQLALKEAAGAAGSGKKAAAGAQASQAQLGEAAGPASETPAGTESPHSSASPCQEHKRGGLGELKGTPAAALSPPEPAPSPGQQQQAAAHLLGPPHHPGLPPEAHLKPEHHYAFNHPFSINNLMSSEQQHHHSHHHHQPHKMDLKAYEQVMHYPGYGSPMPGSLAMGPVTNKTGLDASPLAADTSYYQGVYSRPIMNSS
Sequence of Transcription factor E2F1 (Homo sapiens) (Q01094 whole entry, looked up): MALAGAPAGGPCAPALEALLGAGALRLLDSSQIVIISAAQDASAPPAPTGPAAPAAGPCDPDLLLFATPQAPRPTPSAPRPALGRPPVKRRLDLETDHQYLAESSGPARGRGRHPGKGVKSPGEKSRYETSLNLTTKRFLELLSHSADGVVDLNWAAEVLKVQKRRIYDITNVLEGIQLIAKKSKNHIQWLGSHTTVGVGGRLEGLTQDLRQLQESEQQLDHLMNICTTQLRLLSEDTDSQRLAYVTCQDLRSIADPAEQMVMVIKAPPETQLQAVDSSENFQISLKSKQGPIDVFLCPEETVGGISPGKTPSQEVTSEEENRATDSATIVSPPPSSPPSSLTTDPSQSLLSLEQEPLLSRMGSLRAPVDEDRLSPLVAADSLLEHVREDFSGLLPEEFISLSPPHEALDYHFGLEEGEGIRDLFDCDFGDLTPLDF
Sequence of Hypoxia-inducible factor 1-alpha (Homo sapiens) (Q16665 whole entry, looked up): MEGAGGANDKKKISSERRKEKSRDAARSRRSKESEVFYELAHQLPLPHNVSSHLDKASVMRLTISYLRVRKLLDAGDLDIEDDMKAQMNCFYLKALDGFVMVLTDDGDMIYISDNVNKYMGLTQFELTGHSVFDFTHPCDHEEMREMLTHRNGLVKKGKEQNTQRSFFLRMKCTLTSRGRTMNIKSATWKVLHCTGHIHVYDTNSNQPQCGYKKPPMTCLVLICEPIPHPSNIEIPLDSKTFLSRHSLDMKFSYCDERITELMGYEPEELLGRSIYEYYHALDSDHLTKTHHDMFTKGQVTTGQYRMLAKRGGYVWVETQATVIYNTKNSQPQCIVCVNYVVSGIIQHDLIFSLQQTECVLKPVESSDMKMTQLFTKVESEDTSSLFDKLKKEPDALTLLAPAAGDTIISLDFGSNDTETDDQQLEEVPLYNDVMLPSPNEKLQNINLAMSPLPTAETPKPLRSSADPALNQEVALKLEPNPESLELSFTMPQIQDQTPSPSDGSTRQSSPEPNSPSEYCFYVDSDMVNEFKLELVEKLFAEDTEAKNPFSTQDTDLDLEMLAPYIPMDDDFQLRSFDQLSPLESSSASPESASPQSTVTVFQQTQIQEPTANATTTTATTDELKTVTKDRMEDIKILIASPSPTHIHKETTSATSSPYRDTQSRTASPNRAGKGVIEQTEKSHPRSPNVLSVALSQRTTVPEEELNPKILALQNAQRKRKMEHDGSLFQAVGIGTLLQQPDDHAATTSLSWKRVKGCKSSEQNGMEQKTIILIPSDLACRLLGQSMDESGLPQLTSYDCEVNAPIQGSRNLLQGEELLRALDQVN

NC(=O)C(F)(F)C(F)(F)C(F)(F)F
inactive: [1] | [2] | [3] | [4] | [5] | [6] | [7] | [8] | [9] | [10] | [11] | [12] | [13] | [14] | [15] | [16] | [17]

Nc1cc([N+](=O)[O-])cc(Cl)c1O
inactive: [1] | [2] | [3] | [4] | [5] | [6] | [8] | [9] | [10] | [11] | [12] | [13] | [14] | [15] | [18] | [16] | [17]

CC1=CCC2C(=O)OC(=O)C2C1 (stereo unspecified)
inactive: [1] | [2] | [3] | [4] | [5] | [6] | [7] | [8] | [9] | [10] | [11] | [12] | [13] | [14] | [15] | [18] | [16] | [17]

Cc1ccc2c(c1)OCC(=O)CO2
inactive: [1] | [2] | [3] | [4] | [5] | [6] | [7] | [8] | [9] | [10] | [11] | [12] | [13] | [14] | [18] | [16] | [17]

Cc1cccc(C)n1
inactive: [1] | [2] | [3] | [4] | [5] | [6] | [8] | [9] | [10] | [11] | [12] | [13] | [14] | [19] | [18] | [16] | [17]

CCOCN(C(=O)CS(=O)(=O)O)c1c(C)cccc1CC
inactive: [1] | [2] | [3] | [4] | [5] | [6] | [7] | [8] | [9] | [10] | [11] | [12] | [13] | [14] | [15] | [19] | [16] | [17]

COCCC(=O)OC
inactive: [1] | [2] | [3] | [4] | [5] | [6] | [7] | [8] | [9] | [10] | [11] | [12] | [13] | [14] | [15] | [16] | [17]
